Experimental data as given in the supplement of paper PMC10849652.
About 7,900 targets were measured; listed, in parts, are those with a hit and a random draw of the rest. About 0.6% of all pairs of compound and target were hits.

Tests used:
Experiment in all cases: log2 fold change, soluble protein after heating vs DMSO (PISA); higher = thermal stabilisation; K562 cells, 10 uM, 30 min; active = over 0.2 and 3.5 SD of the protein, either way, in both replicates (recomputed)
[1] = compound: COC1=CC=C(C=C1)CN2C=CC3=C2C=C(C=C3)C(=O)NO
Outline: (§1)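 K562 cells at 2×10^6 cells/mL were treated with 10 μM compound for 30 min. Aliquots were heated for 3 min across 48°C-58°C, pooled, and extracted in PBS with 0.5% NP-40 at 4°C; soluble protein was the supernatant after 21,000xg for 90 min. Soluble protein was quantified by TMTpro 16plex LC-MS/MS with channel sums equalised, and reported as log2 fold change in thermal stability against DMSO controls, with values from duplicates.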

[2] = compound: CON(C)C(=O)N1N=C(c2cc(F)ccc2F)S[C@@]1(CCCN)c1ccccc1 [filanesib]
Outline: as §1

[3] = compound: CO[C@H]1C[C@@H]2CC[C@@H](C)[C@@](O)(O2)C(=O)C(=O)N2CCCC[C@H]2C(=O)O[C@H]([C@H](C)C[C@@H]2CC[C@H](n3cnnn3)[C@H](OC)C2)CC(=O)[C@H](C)/C=C(\C)[C@@H](O)[C@@H](OC)C(=O)[C@H](C)C[C@H](C)/C=C/C=C/C=C/1C [zotarolimus]
Outline: as §1

[4] = compound: COc1cc(C(=O)O)ccc1NC(=O)[C@@H]1N[C@@H](CC(C)(C)C)[C@](C#N)(c2ccc(Cl)cc2F)[C@H]1c1cccc(Cl)c1F [idasanutlin]
Outline: as §1

[5] = compound: COc1cc(Nc2ncc3c(n2)-c2ccc(Cl)cc2C(c2c(F)cccc2OC)=NC3)ccc1C(=O)O [alisertib]
Outline: as §1

[6] = compound: COc1cc2nc(-c3cc(F)ccc3O)nc(N[C@@H]3CNC[C@H]3C(C)(C)O)c2cc1OC
Outline: as §1

[7] = compound: COc1cc2ncnc(Nc3ccc(F)c(Cl)c3)c2cc1OCCCN1CCOCC1 [gefitinib]
Outline: as §1

[8] = compound: COc1cccc2cc(-c3nc([C@H]4CC[C@H](C(=O)O)CC4)n4ncnc(N)c34)[nH]c12
Outline: as §1

[9] = compound: CS(=O)(=O)CCNCc1ccc(-c2ccc3ncnc(Nc4ccc(OCc5cccc(F)c5)c(Cl)c4)c3c2)o1 [lapatinib]
Outline: as §1

[10] = compound: CS(=O)(=O)N1CCN(Cc2cc3nc(-c4cccc5[nH]ncc45)nc(N4CCOCC4)c3s2)CC1 [pictilisib]
Outline: as §1

[11] = compound: CS(=O)(=O)c1ccc(-c2cnc(N)c(C(=O)Nc3ccccc3)n2)cc1
Outline: as §1

[12] = compound: C[C@@H](Oc1cc(-c2cnn(C3CCNCC3)c2)cnc1N)c1c(Cl)ccc(F)c1Cl [crizotinib]
Outline: as §1

[13] = compound: C[C@@H]1COCCN1C2=NC(=NC(=C2)C3(CC3)S(=O)(=O)C)C4=C5C=CNC5=CC=C4
Outline: as §1

[14] = compound: C[C@H](C1=CC=C(C=C1)C(=O)NC2=C3C=CNC3=NC=C2)N
Outline: as §1

[15] = compound: C[C@H](Nc1ncnc2nc[nH]c12)c1cc2cccc(Cl)c2c(=O)n1-c1ccccc1 [duvelisib]
Outline: as §1

[16] = compound: Cc1cc(Nc2cc(CN3CCOCC3)c3nc(C)c(Cc4ccc(Cl)cc4F)n3n2)n[nH]1 [gandotinib]
Outline: as §1

[17] = compound: Cc1cc(Nc2cc(N3CCN(C)CC3)nc(Sc3ccc(NC(=O)C4CC4)cc3)n2)n[nH]1 [tozasertib]
Outline: as §1

[18] = compound: Cc1cc(SCc2sc(-c3ccc(C(F)(F)F)cc3)nc2C)ccc1OCC(=O)O
Outline: as §1

[19] = compound: Cc1ccc(-n2nc(C(C)(C)C)cc2NC(=O)Nc2ccc(OCCN3CCOCC3)c3ccccc23)cc1 [doramapimod]
Outline: as §1

[20] = compound: Cc1ccc(C(=O)N(CCCN)[C@@H](c2nc3cc(Cl)ccc3c(=O)n2Cc2ccccc2)C(C)C)cc1 [ispinesib]
Outline: as §1

Measured: log2 fold change

LSR (UniProt Q86X29)
Chain of UniProt Q86X29 (Q86X29 whole entry, looked up): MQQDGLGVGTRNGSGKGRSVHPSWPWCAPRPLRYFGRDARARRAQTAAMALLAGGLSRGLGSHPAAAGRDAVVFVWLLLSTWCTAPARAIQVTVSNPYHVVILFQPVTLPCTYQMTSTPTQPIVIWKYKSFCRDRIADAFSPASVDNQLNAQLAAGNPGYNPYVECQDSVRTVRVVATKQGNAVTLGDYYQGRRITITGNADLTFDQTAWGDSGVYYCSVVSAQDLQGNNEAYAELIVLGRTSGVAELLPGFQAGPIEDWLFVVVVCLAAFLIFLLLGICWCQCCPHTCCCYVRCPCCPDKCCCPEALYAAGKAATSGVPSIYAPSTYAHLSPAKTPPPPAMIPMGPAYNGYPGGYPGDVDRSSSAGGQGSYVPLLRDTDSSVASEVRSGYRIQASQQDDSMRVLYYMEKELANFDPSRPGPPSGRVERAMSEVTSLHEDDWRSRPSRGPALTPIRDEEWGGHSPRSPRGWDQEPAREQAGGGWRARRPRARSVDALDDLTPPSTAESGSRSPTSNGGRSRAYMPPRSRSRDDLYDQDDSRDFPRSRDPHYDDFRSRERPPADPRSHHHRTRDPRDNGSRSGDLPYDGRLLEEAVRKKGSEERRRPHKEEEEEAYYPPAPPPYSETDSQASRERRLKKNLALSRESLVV
inactive: [1] 0.107 | [2] 0.116 | [3] -0.011 | [4] -0.022 | [5] -0.122 | [6] 0.027 | [7] 0.021 | [8] 0.033 | [9] -0.056 | [10] 0.121 | [11] 0.08 | [12] 0.043 | [13] 0.009 | [14] -0.025 | [15] 0.061 | [16] -0.012 | [17] -0.044 | [18] -0.031 | [19] 0.04 | [20] 0.027

KPNA4 (UniProt O00629)
Chain of UniProt O00629 (O00629 whole entry, looked up): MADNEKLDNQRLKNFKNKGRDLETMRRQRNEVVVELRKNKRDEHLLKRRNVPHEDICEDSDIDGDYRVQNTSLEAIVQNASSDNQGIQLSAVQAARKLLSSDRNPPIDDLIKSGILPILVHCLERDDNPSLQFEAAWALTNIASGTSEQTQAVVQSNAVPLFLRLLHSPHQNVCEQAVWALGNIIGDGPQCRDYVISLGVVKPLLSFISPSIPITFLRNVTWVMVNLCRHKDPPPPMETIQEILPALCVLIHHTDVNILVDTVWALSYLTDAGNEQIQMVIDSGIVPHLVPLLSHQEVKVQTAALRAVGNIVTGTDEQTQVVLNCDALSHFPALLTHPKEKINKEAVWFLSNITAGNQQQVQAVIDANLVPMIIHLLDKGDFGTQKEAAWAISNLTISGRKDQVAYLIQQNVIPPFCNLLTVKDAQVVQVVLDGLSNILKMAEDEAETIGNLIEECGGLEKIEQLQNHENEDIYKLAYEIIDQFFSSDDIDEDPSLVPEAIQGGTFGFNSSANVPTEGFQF
inactive: [1] 0.017 | [2] -0.028 | [3] 0.015 | [4] -0.068 | [5] -0.026 | [6] -0.091 | [7] 0.041 | [8] 0.044 | [9] -0.017 | [10] -0.025 | [11] 0.004 | [12] -0.003 | [13] 0.024 | [14] -0.073 | [15] 0.03 | [16] -0.032 | [17] -0.014 | [18] 0.014 | [19] -0.046 | [20] 0.037

KTN1 (UniProt Q86UP2)
Chain of UniProt Q86UP2 (Q86UP2 whole entry, looked up): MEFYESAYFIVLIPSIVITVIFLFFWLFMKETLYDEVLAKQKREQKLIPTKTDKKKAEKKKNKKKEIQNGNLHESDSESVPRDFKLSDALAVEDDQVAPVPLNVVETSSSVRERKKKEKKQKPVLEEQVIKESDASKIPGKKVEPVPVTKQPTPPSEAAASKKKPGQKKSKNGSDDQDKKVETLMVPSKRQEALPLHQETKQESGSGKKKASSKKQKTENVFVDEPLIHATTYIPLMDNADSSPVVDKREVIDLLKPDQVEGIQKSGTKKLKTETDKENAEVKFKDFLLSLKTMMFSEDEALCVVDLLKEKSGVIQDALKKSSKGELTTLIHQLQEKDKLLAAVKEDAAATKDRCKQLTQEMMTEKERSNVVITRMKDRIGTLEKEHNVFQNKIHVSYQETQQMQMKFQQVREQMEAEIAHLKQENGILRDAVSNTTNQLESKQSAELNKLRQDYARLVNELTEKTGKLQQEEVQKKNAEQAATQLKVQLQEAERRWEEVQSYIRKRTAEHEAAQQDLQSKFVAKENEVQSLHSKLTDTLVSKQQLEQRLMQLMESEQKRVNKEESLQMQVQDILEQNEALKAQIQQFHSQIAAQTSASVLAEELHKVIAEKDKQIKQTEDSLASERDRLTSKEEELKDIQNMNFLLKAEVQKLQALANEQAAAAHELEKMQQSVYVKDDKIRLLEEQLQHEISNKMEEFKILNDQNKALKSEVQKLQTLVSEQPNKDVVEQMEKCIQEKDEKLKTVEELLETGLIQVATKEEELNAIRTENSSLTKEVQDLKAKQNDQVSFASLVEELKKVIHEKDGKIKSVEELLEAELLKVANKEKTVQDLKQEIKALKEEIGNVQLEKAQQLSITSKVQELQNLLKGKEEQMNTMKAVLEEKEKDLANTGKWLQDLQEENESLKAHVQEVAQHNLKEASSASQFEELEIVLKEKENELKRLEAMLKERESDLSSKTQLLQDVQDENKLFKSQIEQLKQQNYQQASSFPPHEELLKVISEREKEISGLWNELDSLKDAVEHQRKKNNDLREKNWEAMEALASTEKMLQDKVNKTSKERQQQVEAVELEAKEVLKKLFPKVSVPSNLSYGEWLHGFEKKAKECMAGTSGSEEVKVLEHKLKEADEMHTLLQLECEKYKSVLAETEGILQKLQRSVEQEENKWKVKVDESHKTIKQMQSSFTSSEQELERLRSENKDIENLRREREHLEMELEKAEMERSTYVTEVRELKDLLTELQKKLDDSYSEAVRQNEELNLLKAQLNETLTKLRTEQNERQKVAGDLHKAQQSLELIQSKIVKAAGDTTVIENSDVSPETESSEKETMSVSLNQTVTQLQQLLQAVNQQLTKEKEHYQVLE
inactive: [1] 0.023 | [2] 0.146 | [3] 0.034 | [4] 0.004 | [5] 0.032 | [6] -0.001 | [7] -0.08 | [8] -0.116 | [9] -0.038 | [10] -0.086 | [11] -0.016 | [12] -0.078 | [13] -0.028 | [14] 0.122 | [15] -0.027 | [16] -0.047 | [17] -0.007 | [18] 0.097 | [19] 0.094 | [20] -0.207

IPO7 (UniProt O95373)
inactive: [1] 0.053 | [2] -0.094 | [3] 0.014 | [4] -0.103 | [5] -0.087 | [6] -0.111 | [7] 0 | [8] -0.014 | [9] -0.008 | [10] -0.006 | [11] -0.011 | [12] -0.138 | [13] 0.042 | [14] -0.07 | [15] 0.029 | [16] -0.185 | [17] 0.102 | [18] 0.073 | [19] -0.054 | [20] -0.077

MAIP1 (UniProt Q8WWC4)
inactive: [1] 0.054 | [2] -0.12 | [3] -0.025 | [4] -0.033 | [5] -0.047 | [6] -0.088 | [7] -0.002 | [8] 0.095 | [9] 0.036 | [10] 0.01 | [11] 0.071 | [12] -0.114 | [13] 0.062 | [14] -0.072 | [15] 0.025 | [16] -0.025 | [17] 0.027 | [18] -0.005 | [19] -0.008 | [20] -0.21

KPNB1 (UniProt Q14974)
inactive: [1] 0.033 | [2] -0.024 | [3] 0.052 | [4] -0.048 | [5] -0.07 | [6] -0.065 | [7] -0.063 | [8] -0.076 | [9] -0.001 | [10] -0.032 | [11] -0.027 | [12] -0.201 | [13] -0.038 | [14] 0.047 | [15] -0.045 | [16] -0.09 | [17] 0.094 | [18] 0.083 | [19] 0.026 | [20] -0.225

KRAS isoform 2 (UniProt P01116)
Chain of UniProt P01116 (P01116 whole entry, looked up): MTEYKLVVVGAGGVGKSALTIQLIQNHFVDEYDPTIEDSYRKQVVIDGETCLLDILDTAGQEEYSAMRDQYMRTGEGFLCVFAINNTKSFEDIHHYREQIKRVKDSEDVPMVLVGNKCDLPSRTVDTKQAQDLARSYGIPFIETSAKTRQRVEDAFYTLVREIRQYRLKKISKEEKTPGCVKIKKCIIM
inactive: [1] 0.01 | [2] 0.005 | [3] -0.033 | [4] 0.099 | [5] 0.029 | [6] 0.037 | [7] 0.015 | [8] 0.033 | [9] -0.009 | [10] 0.046 | [11] 0.03 | [12] 0.024 | [13] -0.016 | [14] 0.019 | [15] -0.084 | [16] -0.05 | [17] -0.079 | [18] -0.018 | [19] -0.019 | [20] -0.09

KDELR2 (UniProt P33947)
Chain of UniProt P33947 (P33947 whole entry, looked up): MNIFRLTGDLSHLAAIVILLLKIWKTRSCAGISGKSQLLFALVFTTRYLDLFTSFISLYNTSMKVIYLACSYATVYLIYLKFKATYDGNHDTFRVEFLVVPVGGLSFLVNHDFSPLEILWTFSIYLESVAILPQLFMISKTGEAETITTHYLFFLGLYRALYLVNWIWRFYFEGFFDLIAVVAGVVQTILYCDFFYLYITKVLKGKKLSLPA
inactive: [1] -0.155 | [2] -0.105 | [3] 0.035 | [4] -0.162 | [5] -0.014 | [6] -0.136 | [7] -0.064 | [8] 0.048 | [9] -0.127 | [10] -0.013 | [11] 0.056 | [12] 0.035 | [13] 0.205 | [14] -0.096 | [15] 0.099 | [16] -0.107 | [17] -0.027 | [18] -0.007 | [19] 0.016 | [20] 0.016

LEMD2 (UniProt Q8NC56)
Chain of UniProt Q8NC56 (Q8NC56 whole entry, looked up): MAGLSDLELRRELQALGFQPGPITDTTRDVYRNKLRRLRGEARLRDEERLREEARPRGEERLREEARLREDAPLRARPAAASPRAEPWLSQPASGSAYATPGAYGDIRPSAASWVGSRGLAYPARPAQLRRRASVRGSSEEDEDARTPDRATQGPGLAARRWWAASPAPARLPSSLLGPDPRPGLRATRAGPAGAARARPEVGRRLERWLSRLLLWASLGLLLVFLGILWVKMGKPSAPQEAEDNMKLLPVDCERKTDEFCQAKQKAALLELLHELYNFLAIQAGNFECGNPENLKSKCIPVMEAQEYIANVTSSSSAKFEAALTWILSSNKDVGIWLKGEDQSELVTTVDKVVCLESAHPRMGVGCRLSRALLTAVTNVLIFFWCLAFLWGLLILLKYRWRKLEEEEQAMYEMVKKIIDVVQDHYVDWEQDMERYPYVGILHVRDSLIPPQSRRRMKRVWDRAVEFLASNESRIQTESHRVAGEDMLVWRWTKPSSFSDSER
active: [12] -0.286 | [20] -0.438
inactive: [1] -0.051 | [2] -0.211 | [3] 0 | [4] -0.008 | [5] 0.044 | [6] -0.271 | [7] 0.061 | [8] 0.047 | [9] 0.133 | [10] -0.007 | [11] -0.001 | [13] 0.084 | [14] -0.057 | [15] -0.016 | [16] -0.17 | [17] 0.008 | [18] 0.109 | [19] 0.079

MAGEC2 (UniProt Q9UBF1)
Chain of UniProt Q9UBF1 (Q9UBF1 whole entry, looked up): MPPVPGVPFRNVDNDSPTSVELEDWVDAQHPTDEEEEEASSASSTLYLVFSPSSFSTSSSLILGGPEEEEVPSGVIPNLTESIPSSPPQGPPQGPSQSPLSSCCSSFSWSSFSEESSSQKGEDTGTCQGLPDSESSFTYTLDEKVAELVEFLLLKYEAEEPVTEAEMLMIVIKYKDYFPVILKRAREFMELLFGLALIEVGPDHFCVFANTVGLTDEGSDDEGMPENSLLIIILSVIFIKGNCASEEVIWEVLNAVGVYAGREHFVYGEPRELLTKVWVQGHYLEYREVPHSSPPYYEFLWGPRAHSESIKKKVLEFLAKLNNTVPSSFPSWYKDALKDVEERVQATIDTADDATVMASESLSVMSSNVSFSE
inactive: [1] 0.018 | [2] -0.032 | [3] 0.039 | [4] -0.045 | [5] -0.044 | [6] 0.015 | [7] -0.018 | [8] -0.005 | [9] -0.004 | [10] 0.058 | [11] 0.008 | [12] 0.049 | [13] 0.009 | [14] 0.081 | [15] 0.043 | [16] 0.055 | [17] 0.107 | [18] -0.036 | [19] -0.036 | [20] -0.012

MAPRE3 (UniProt Q9UPY8)
Chain of UniProt Q9UPY8 (Q9UPY8 whole entry, looked up): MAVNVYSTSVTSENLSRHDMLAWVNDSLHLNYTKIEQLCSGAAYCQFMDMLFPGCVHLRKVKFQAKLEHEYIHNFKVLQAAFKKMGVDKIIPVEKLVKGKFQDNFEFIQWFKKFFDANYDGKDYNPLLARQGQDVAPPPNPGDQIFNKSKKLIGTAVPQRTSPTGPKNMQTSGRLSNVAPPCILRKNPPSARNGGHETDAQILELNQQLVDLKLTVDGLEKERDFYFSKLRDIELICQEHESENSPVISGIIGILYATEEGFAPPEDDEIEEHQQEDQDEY
active: [1] -0.242
inactive: [2] 0.006 | [3] 0.013 | [4] 0.023 | [5] 0.022 | [6] 0.033 | [7] 0.004 | [8] -0.013 | [9] -0.044 | [10] -0.008 | [11] -0.011 | [12] 0.004 | [13] 0.092 | [14] -0.085 | [15] 0.02 | [16] -0.098 | [17] 0.037 | [18] 0.006 | [19] -0.042 | [20] 0.02

LPIN1 isoform 7 (UniProt Q14693)
Chain of UniProt Q14693 (Q14693 whole entry, looked up): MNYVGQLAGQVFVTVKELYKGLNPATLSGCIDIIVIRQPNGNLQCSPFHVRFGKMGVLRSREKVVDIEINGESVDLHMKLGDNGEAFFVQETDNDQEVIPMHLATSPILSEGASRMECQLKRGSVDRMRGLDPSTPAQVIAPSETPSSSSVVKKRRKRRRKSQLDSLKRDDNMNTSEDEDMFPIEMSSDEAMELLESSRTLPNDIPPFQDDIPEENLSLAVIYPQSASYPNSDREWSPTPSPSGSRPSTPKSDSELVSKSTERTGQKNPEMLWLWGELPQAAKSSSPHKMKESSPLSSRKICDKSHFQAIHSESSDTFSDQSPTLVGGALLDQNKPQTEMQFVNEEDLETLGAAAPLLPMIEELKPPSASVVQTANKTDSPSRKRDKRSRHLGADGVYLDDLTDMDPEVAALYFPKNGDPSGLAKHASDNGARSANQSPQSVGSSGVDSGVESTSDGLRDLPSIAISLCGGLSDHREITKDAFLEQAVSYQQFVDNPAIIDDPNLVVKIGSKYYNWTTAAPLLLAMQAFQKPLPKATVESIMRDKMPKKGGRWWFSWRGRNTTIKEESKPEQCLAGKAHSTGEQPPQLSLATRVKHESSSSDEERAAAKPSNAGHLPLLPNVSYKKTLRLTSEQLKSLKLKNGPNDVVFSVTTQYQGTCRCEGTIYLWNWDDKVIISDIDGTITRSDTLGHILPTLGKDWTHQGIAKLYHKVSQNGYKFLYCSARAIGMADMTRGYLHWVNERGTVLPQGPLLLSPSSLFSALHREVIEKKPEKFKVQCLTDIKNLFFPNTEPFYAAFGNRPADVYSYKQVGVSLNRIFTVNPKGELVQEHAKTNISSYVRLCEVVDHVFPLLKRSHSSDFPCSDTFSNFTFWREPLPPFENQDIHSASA
inactive: [1] -0.079 | [2] 0.047 | [3] -0.048 | [4] -0.03 | [5] 0.046 | [6] 0.017 | [7] -0.018 | [8] -0.041 | [9] -0.101 | [10] -0.035 | [11] 0 | [12] -0.184 | [13] -0.034 | [14] 0.031 | [15] -0.052 | [16] -0.079 | [17] -0.021 | [18] -0.043 | [19] 0.067 | [20] -0.037
